Assay results published in the supplement of paper PMC4894684.
Counter-ions that a name gives are not always drawn. ± gives the standard deviation of the averaged measurements.

Test system: Toxoplasma gondii RH (in HFF)
Assay: parasite growth relative to the screen mean (all compounds = 100%); higher = less inhibition of parasite growth
Conditions: 5 µM; 72 h; oxygen 21 %
Procedure, shortened: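 Each value is parasite growth expressed against the screen mean, averaged over two screens, where the mean of all compounds = 100%. The screen used 5 µM final compound on confluent human foreskin fibroblasts infected with RH β-Gal–GFP Toxoplasma (MOI 1:5) within 2 h and grown 72 h at 21% O2. Parasite number was measured by a CPRG β-Gal assay against in-plate standard curves.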

Row | Structure (SMILES) | parasite growth [%]
1 | N[C@@H](C(=O)O)c1ccc(O)c(C(=O)O)c1 [(R)-3-Carboxy-4-hydroxyphenylglycine] | 148 ± 15
2 | CC(=O)N1CCN(c2ccc(OCC3COC(Cn4ccnc4)(c4ccc(Cl)cc4Cl)O3)cc2)CC1 (centres undefined) [Ketoconazole] | 186 ± 29
3 | Cc1ccc(O)c(N=Nc2ccccc2)n1 | 92.5 ± 68
4 | CS(=O)(=O)c1ccc(-c2cc(Br)sc2-c2ccc(F)cc2)cc1 | 47.5 ± 14
5 | CC(C(=O)O)c1ccc(-c2ccccc2)c(F)c1 (centres undefined) [Flurbiprofen] | 139 ± 26
6 | COc1ccc2c(c1)c(CC(=O)O)c(C)n2C(=O)c1ccc(Cl)cc1 [Indomethacin] | 150 ± 30
7 | CN(C)CCCN1c2ccccc2CCc2ccc(Cl)cc21 [Clomipramine hydrochloride] | 38.4 ± 2.9
8 | FC(F)(F)c1cccc(-c2noc(-c3cc(-c4ccccc4)c(C(F)(F)F)s3)n2)c1 | 109 ± 44
9 | O=C(Cc1ccccc1)Nc1nc2ccc(Cl)cc2c2nc(-c3ccco3)nn12 | 121 ± 57
10 | O=C(c1ccc(Nc2nccc(-c3cc4ccccc4s3)n2)cc1)N1CCC(N2CCCC2)CC1 | < 0
11 | CN=c1nc(-c2ccccc2)n(-c2ccccc2)s1 | 127 ± 29
12 | c1cc2c3c(c1)c1c(n3CCNC2)CCCC1 [WAY 629 hydrochloride] | 130 ± 4
13 | Cc1nc2ccc(NC(=O)Nc3ccnc4cccnc34)cc2o1 | 88.83 ± 0.52
14 | O=c1[nH]c2cc(C(F)(F)F)c(N3CCOCC3)cc2n(CP(=O)(O)O)c1=O | 118 ± 4
15 | NC[C@@H]1O[C@H](C23CC4CC(CC(C4)C2)C3)Cc2c1ccc(O)c2O | 89.5 ± 18
16 | CN(C)C(=O)n1nnnc1Cc1ccc(-c2ccccc2)cc1 | 84.9 ± 38
17 | COc1ccccc1N1CCN(CCCCNC(=O)c2ccc(-c3ccc(C(C)=O)cc3)cc2)CC1 | 156 ± 28
18 | O=C(O)c1ccc2cc(-c3ccc(O)c(C45CC6CC(CC(C6)C4)C5)c3)ccc2c1 | 181 ± 36
19 | O=c1nc2ccccc2c2n1CC(CN1CCN(c3ccccc3)CC1)N2 (centres undefined) | 120 ± 2.4
20 | CCOC(=O)C1=C(N)Oc2ccc(Br)cc2C1C(C#N)C(=O)OCC (centres undefined) | 135 ± 2.5

Row | Structure (SMILES) | parasite growth [%]
21 | CCc1cc(-c2n[nH]c(C)c2-c2ccc3c(c2)OCCO3)c(O)cc1O | 215 ± 12
22 | N=C(N)S/C=C\C(=O)O [ZAPA sulphate] | 106 ± 28
23 | O=C(O)CCC/C=C\CC1C(O)CC(O)C1/C=C/C(O)COc1cccc(Cl)c1 (racemic) [(±)-Cloprostenol sodium salt] | 121 ± 15
24 | COc1cc2ncnc(Nc3ccc(Oc4ccccc4)cc3)c2cc1OC | 110 ± 20
25 | NS(=O)(=O)c1cccc2c1c([N+](=O)[O-])cc1nc(O)c(O)nc12 [NBQX disodium salt] | 112 ± 14
26 | CN(C)c1ccc(/C=C2/C(=O)Nc3ccccc32)cc1 | 124 ± 26
27 | C[C@@H](N)[C@H]1CC[C@H](C(=O)Nc2ccncc2)CC1 | 92.3 ± 21
28 | COc1cc(SC)ccc1C(=O)N1CCC(Cc2ccccc2)CC1 | 112 ± 5.8
29 | COc1ccc(CCN(C)CCCN2CCc3cc(OC)c(OC)cc3CC2=O)cc1OC [Zatebradine hydrochloride] | 103 ± 1.8
30 | CCC(CC)(CC(=O)Nc1cccc(/C=C/c2nc(C3CCC3)cs2)c1)C(=O)O [Cinalukast] | 115 ± 12
31 | NC(=O)c1ccc(-c2nc(-c3ccccn3)c(-c3ccc4c(c3)OCO4)[nH]2)cc1 | 36.2 ± 32
32 | Clc1ccc(-c2nc3sccn3c2/C=N/OCc2ccc(Cl)c(Cl)c2)cc1 | 110 ± 8.4
33 | Nc1nc2ccc(OC(F)(F)F)cc2s1 [Riluzole hydrochloride] | 88.1 ± 11
34 | NC(=O)N1c2ccccc2CC(O)c2ccccc21 (centres undefined) [Licarbazepine] | 122 ± 9.9
35 | CC1=C(/C=C/C(C)=C/C=C/C(C)=C/C(=O)Nc2ccc(O)cc2)C(C)(C)CCC1 [Fenretinide] | 38 ± 8.6
36 | NC(=O)c1cccc(N)c1 [3-Aminobenzamide] | 129 ± 30
37 | CCc1ccc(OCc2ccccc2C(=O)Nc2ccc3nc(C)cc(N)c3c2)cc1 | < 0
38 | CCN1CCC[C@H]1CNC(=O)c1cc(S(N)(=O)=O)ccc1OC [(S)-(-)-Sulpiride] | 93.2 ± 3.8
39 | CN/C(=N\c1ccc(C2=NNC(=O)CC2C)cc1)NC#N (centres undefined) [Siguazodan] | 130 ± 23
